The record followed here is PubChem BioAssay (EPA / NIEHS).

Inconclusive results are not listed. Activity calls are given as the source filed them. How the source made its calls, unless noted: active means hit-call score of the fitted dose curve at least 0.9, where 1 is the maximum; inactive means score below 0.9.

The nature of assay [1]: APR_HepG2_CellCycleArrest_1hr: Apredica 1-hour HepG2 Assay for Cell Cycle Arrest (AID 2282666). To be noted: high-content imaging, actives raise or lower the signal. An outline of the steps:
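Cell cycle arrest scored from nuclear DNA content (Hoechst 33342) using high-content imaging of fixed HepG2 cells after 1 h treatment across 0.39–200 uM, in duplicate. Gain or loss fitted relative to 0.5% DMSO.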

Assay [2] in a line: ACEA_ER_80hr: ACEA Biosciences xCELLigence Real-Time Cell Analysis on Estrogen Receptor Agonism for Proliferation (AID 2282667; active means hit-call score of the fitted dose curve at least 0.9, where 1 is the maximum). The settings on record: T47D proliferation, impedance (xCELLigence), 80 h. Summed up:
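Real-time impedance growth kinetics of human T-47D breast cells read 80 h after dosing, gain-of-signal fitted relative to DMSO. Compounds: 1:4 serial series, top final concentration 100 uM, n = 2.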

The nature of assay [3]: APR_HepG2_NuclearSize_1hr: Apredica 1-hour HepG2 Assay for Nuclear Size (AID 2282670). To be noted: high-content imaging, actives raise or lower the signal. Summed up: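 Nuclear size measured by high-content imaging of Hoechst 33342 nuclear stain after formaldehyde fixation; human HepG2 line exposed 1 hr to compounds at 0.39–200 uM in 0.5% DMSO, with bidirectional curve fitting relative to DMSO.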

The nature of assay [4]: APR_HepG2_p53Act_1hr: Apredica 1-hour HepG2 Assay for p53 Activation (AID 2282671). To be noted: high-content imaging, actives raise or lower the signal. An outline of the steps:
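After 1 h exposure (0.39–200 uM, 0.5% DMSO final, duplicates), fixed HepG2 cells were labelled with anti-p53 antibody plus Hoechst nuclear stain. Fluorescence quantified by automated 20x imaging; changes fitted in both directions against DMSO.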

The nature of assay [5]: APR_HepG2_MitoticArrest_1hr: Apredica 1-hour HepG2 Assay for Mitotic Arrest (AID 2282672). The settings on record: high-content imaging, actives raise or lower the signal. Summed up: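 Ten-point concentration series (0.39 to 200 uM, duplicates, 0.5% v/v DMSO) applied to human HepG2 liver cells for 1 hr. High-content imaging of phospho-histone H3 and Hoechst-stained nuclei after fixation and permeabilization; DMSO-normalised bidirectional fit.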

A short description of assay [6]: APR_HepG2_CellCycleArrest_24hr: Apredica 24-hour HepG2 Assay for Cell Cycle Arrest (AID 2282905).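 Further: cell cycle arrest scored as ratio of 2N to 4N nuclear DNA content.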 To be noted: imaging, actives raise or lower the signal. Summed up:
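After 24 h exposure at 0.39–200 uM in 0.5% DMSO, fixed cells received Hoechst 33342 staining. Imaging quantified per-nucleus DNA content; gain or loss fitted against DMSO controls.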

Assay [7] can be described thus: APR_HepG2_NuclearSize_24hr: Apredica 24-hour HepG2 Assay for Nuclear Size (AID 2282907). To be noted: high-content imaging, actives raise or lower the signal. Summed up:
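Nuclear size from Hoechst 33342-stained, formaldehyde-fixed HepG2 nuclei imaged by high-content microscopy, after 24 h dosing at ten concentrations from 0.39 to 200 uM in 0.5% DMSO; gain or loss relative to DMSO baseline.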

Assay [8] in a line: APR_HepG2_CellLoss_24hr: Apredica 24-hour HepG2 Assay for Cell Loss (AID 2282908).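 On AC50: fit in both directions so a hit may be cell loss or gain.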 The settings on record: high-content imaging. An outline of the steps:
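Nuclei stained with Hoechst 33342 after formaldehyde fixation (3.7%) were imaged at 20x to count cells. Exposure lasted 24 hr, at ten concentrations from 0.39 to 200 uM in duplicate, with 0.5% v/v DMSO. Fit bidirectional, relative to DMSO.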

Assay [9] is described as follows: APR_HepG2_MitoticArrest_24hr: Apredica 24-hour HepG2 Assay for Mitotic Arrest (AID 2282910). The settings on record: high-content imaging, actives raise or lower the signal. Summed up:
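HepG2, 24 hr dosing, 0.39–200 uM, 0.5% DMSO final. Formaldehyde-fixed, Triton-permeabilised, anti-phospho-histone H3 plus Hoechst. ArrayScan imaging at 20x; bidirectional fit vs DMSO baseline.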

Assay [10] can be described thus: APR_HepG2_MitoMembPot_24hr: Apredica 24-hour HepG2 Assay for Mitochondrial Membrane Potential (AID 2282911). To be noted: imaging, actives raise or lower the signal. Summed up:
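Mitochondrial membrane potential imaged via MitoTracker Red CMXRos (250 nM, 30 min pre-fixation) in fixed HepG2 cells with Hoechst nuclear identification. Ten concentrations 0.39–200 uM, 24 h treatment, 0.5% DMSO; CCCP as positive control.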

Assay [11] is described as follows: APR_HepG2_MitoMass_24hr: Apredica 24-hour HepG2 Assay for Mitochondrial Mass (AID 2282912). To be noted: high-content imaging, actives raise or lower the signal. An outline of the steps:
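Endpoint is MitoTracker Red CMXRos (250 nM, 30 min, pre-fixation) intensity from 20x high-content imaging, nuclei located by Hoechst. Human HepG2 cells received ten concentrations from 0.39 to 200 uM in 0.5% DMSO for 24 hr, duplicate wells. Bidirectional fit relative to DMSO.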

Assay [12] is described as follows: APR_HepG2_p53Act_24hr: Apredica 24-hour HepG2 Assay for p53 Activation (AID 2282913).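 Further: p53 protein immunofluorescence averaged per cell in HepG2 with Hoechst nuclei.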 The settings on record: high-content imaging, actives raise or lower the signal. Summed up:
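Fluorescence imaging of formaldehyde-fixed HepG2 cells labelled for p53 and with Hoechst, 24 h after dosing (0.39–200 uM, duplicate wells, 0.5% v/v DMSO). Signal fitted in both directions relative to DMSO.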

The nature of assay [13]: APR_HepG2_CellCycleArrest_72hr: Apredica 72-hour HepG2 Assay for Cell Cycle Arrest (AID 2282914). To be noted: high-content imaging, actives raise or lower the signal. Summed up:
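Read-out: nuclear DNA content from Hoechst 33342 high-content imaging (20x, six fields/well) after 3.7% formaldehyde fixation, fitted bidirectionally against DMSO. Treatment was 72 h in HepG2, ten concentrations 0.39–200 uM, duplicate, 0.5% DMSO.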

A short description of assay [14]: APR_HepG2_P-H2AX_1hr: Apredica 1-hour HepG2 Assay for H2AX Phosphorylation (AID 2282673). To be noted: high-content imaging, actives raise or lower the signal. Summed up:
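Phospho-H2A.x immunofluorescence (1:200, FITC secondary) plus Hoechst nuclear stain, quantified by high-content imaging in HepG2 after 1 hr compound exposure. Ten concentrations, 0.39 to 200 uM, in duplicate with 0.5% DMSO; fit both directions against DMSO.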

The nature of assay [15]: APR_HepG2_CellLoss_1hr: Apredica 1-hour HepG2 Assay for Cell Loss (AID 2282668).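 Further: curves fitted both ways against DMSO so gain or loss of cells counts.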 The settings on record: high-content imaging. An outline of the steps:
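Cell number comes from high-content imaging of Hoechst-labelled nuclei in fixed HepG2 cells. Cells were exposed for 1 h to ten concentrations from 0.39 to 200 uM in 0.5% DMSO. Gain or loss was fitted against DMSO controls.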

Assay [16] is described as follows: APR_HepG2_MitoMass_1hr: Apredica 1-hour HepG2 Assay for Mitochondrial Mass (AID 2282674). The settings on record: high-content imaging, actives raise or lower the signal. Summed up: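 Mitochondrial mass is taken from MitoTracker Red CMXRos (250 nM, 30 min, pre-fixation) fluorescence imaged at 20x in HepG2 cells. Exposure lasted 1 hr across ten concentrations, 0.39 to 200 uM, 0.5% DMSO; DMSO baseline, bidirectional fitting.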

Assay [17] can be described thus: APR_HepG2_StressKinase_1hr: Apredica 1-hour HepG2 Assay for Stress Kinase (AID 2282906). To be noted: HepG2 stress kinase (phospho-c-Jun) imaging, actives raise or lower the signal. Summed up:
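High-content imaging of phospho-c-Jun immunostaining (with Hoechst nuclear identification) after a 1 h exposure of HepG2 cells to 10 concentrations from 0.39 to 200 uM, final DMSO 0.5%. Fitted bidirectionally against DMSO.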

Assay [18] is described as follows: APR_HepG2_MicrotubuleCSK_1hr: Apredica 1-hour HepG2 Assay for Microtubule CSK Stabilty (AID 2282669). To be noted: HepG2 microtubule cytoskeleton imaging, actives raise or lower the signal. Summed up: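 Alpha-tubulin immunofluorescence, imaged by automated high-content microscopy with Hoechst nuclear segmentation, measured cytoskeletal change after 1 h dosing of HepG2 at 0.39–200 uM in 0.5% DMSO. Activity fitted in both directions relative to DMSO.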

A short description of assay [19]: APR_HepG2_MicrotubuleCSK_24hr: Apredica 24-hour HepG2 Assay for Microtubule CSK Stabilty (AID 2282909). The settings on record: HepG2 microtubule cytoskeleton imaging, actives raise or lower the signal. Summed up: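 Fixed HepG2 cells were stained for alpha-tubulin and imaged after 24 hr exposure to ten concentrations spanning 0.39–200 uM in 0.5% DMSO. Signal change was fitted in both directions relative to DMSO; taxol was the positive control.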

For `CC1=C(C(=O)Nc2ccccc2)SCCO1`, the result in assay [1], in assay [2], in assay [3], in assay [4], in [5] and in assay [6] was inactive. Further, the result in assay [7], in assay [8], in [9], in assay [10], in assay [11] and in assay [12] was inactive. Further, the compound was called inactive in [13].
The term AC50 denotes the concentration at which the activity in the assay is half-maximal. With `CN(C)C(=S)SSC(=S)N(C)C`, the result in [1], in assay [3], in assay [4], in assay [14], in [6] and in assay [7] was inactive. Besides, the outcome in assay [9], in [10], in assay [11] and in assay [12] was inactive. Further, the values for the AC50 in assay [2], in [8] and in [13] were 2.06 µM (active), 2.3 µM (active) and 0.039 µM (active), respectively.
Regarding `C=CC1(C)OC(=O)N(c2cc(Cl)cc(Cl)c2)C1=O` (stereo not drawn), the compound was classed as inactive in [2], in [15], in assay [3], in [4], in assay [16] and in [6]. Also, the outcome in assay [17], in assay [7], in [8], in [9], in [10] and in assay [11] was inactive. In addition, the outcome in assay [12] and in [13] was inactive.
Take `CC(C)C1(C)N=C(c2nc3ccccc3cc2C(=O)O)NC1=O` (stereo not drawn): the call in assay [2], in assay [15], in [3], in assay [4], in [5] and in assay [16] was inactive. The compound was classed as inactive in assay [6], in assay [7], in [8], in assay [9], in assay [10] and in [11]. Besides, the compound was called inactive in assay [12] and in [13].
Consider `CCNc1nc(Cl)nc(NC(C)C)n1`, for which the outcome in assay [2], in assay [15], in [18], in [3], in assay [4] and in [6] was inactive. Further, the compound was classed as inactive in assay [17], in assay [7], in assay [8], in assay [9], in assay [10] and in [11]. Besides, the compound was called inactive in [12] and in assay [13].
In the case of `N#CC(CCc1ccc(Cl)cc1)(Cn1cncn1)c1ccccc1` (stereo not drawn), the compound was called inactive in assay [1], in assay [2], in assay [3], in assay [4], in [5] and in assay [6]. In addition, the compound was classed as inactive in assay [17], in assay [7], in assay [10], in assay [11] and in assay [13]. In addition, the AC50 was 102 µM (active) in assay [8], 104 µM (active) in [19], 106 µM (active) in [9] and 103 µM (active) in assay [12].
